Measurements reported in PubChem BioAssay AID2284192 (EPA ToxCast).
Active and inactive are the calls of the source. The calls were made as follows: active = hit-call score of the fitted dose curve at least 0.9, where 1 is the maximum; inactive = score below 0.9.

target: human Opioid Receptor mu (MOP) Agonism, OPRM1 (gene 4988) (UniProt P35372); test: ERF_FR_GPCR_hOPRM1: Eurofins (ERF) G Protein-Coupled Receptor (GPCR) Radioligand Binding LeadHunter Assay for human Opioid Receptor mu (MOP) Agonism
Sequence (P35372 whole entry, looked up): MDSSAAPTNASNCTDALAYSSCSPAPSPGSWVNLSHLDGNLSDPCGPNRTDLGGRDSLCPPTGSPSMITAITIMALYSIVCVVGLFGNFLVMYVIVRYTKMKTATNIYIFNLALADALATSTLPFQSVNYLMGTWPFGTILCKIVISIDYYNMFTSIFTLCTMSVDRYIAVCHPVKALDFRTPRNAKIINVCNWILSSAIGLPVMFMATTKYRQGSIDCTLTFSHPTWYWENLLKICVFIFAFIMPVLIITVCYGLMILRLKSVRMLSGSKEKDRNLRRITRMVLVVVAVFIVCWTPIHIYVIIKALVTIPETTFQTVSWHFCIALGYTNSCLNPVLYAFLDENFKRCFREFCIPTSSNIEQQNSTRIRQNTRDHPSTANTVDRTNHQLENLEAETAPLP
Experimental: ERF_FR_GPCR_hOPRM1 is a biochemical, single-readout assay that uses extracted gene-proteins in a cell-free assay. Measurements were taken 2 hour after chemical dosing in a 96-well plate. See mu (MOP) Human Opioid GPCR Binding (Agonist Radioligand) Assay, Cerep.ERF_FR_GPCR_hOPRM1 is an assay component calculated from the ERF_FR_GPCR_hOPRM1 assay. It is designed to measure radioligand binding using a type of binding reporter as detected by scintillation counting with radiometry technology.Data from the assay component ERF_FR_GPCR_hOPRM1 was analyzed at the assay endpoint, ERF_FR_GPCR_hOPRM1, in the positive analysis fitting direction relative to DMSO as the negative control and baseline of activity. Using a type of binding reporter, gain-of-signal activity can be used to understand changes in binding as they relate to gene OPRM1. To generalize the intended target to other relatable targets, this assay endpoint is annotated to the gpcr intended target family, where the subfamily is opioid.
Human cells are incubated for 60 minutes at room temprature with [3H]DAMGO ligand (0.1 nM) and DAMGO as control inhibitor. Test Sample Requirements: Minimum for 1) Screen: 60 ul of 10 mM stock -OR- 1 mg (pre-weighed) for 10 uM final testing. 2) Dose Response: 90 ul of 10 mM stock -OR- 1 mg (pre-weighed) for a top concentration at 10 uM.

SMILES	AC50
O=C(/C=C/c1ccc(O)cc1)CC(=O)/C=C/c1ccc(O)cc1	419 nM (active)
